CHRM1 PAM: human M1 muscarinic receptor positive allosteric modulators, primary screen, CHO-K1 cells, Fluo-8 calcium fluorescence, 1536-well | hit rate 0.088% among 360,000 | CHO-K1 hM1, ACh EC20; 0% = ACh EC20, 100% = maximal ACh | Muscarinic acetylcholine receptor M1 (Homo sapiens), P11229 | activation, % at 3 µM; in the data active means activation above about 19%, passing the limit was not always enough
Target sequence (P11229 whole entry, looked up): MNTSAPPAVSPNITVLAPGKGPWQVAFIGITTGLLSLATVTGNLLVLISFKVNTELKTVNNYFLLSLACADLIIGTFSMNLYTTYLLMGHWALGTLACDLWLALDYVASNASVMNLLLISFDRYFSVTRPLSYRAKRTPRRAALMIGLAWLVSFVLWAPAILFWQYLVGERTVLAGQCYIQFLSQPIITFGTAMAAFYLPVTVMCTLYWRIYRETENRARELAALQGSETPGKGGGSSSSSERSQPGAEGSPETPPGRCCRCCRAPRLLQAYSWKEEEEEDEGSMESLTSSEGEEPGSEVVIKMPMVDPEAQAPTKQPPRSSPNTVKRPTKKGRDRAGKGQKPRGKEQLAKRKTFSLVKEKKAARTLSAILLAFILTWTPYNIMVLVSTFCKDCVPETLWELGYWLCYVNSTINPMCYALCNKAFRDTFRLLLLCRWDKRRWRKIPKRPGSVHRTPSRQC
CHO-K1 Ca PAM: nonselective calcium activators in parental CHO-K1 cells, primary screen, counter-screen for M1 PAM project, cell-based, Fluo-8 calcium fluorescence, full deck, 1536-well; AID 602247, 2012; activation, % at 3 µM; ATP EC20; 0% at ATP EC20, 100% at ATP max; hit rate 0.02% among 360,000;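 active means activation above the run cutoff, the mean activation of all test compounds plus 3 SD, cut at about 40% in these data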;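 further: peak over basal fluorescence ratio in a 140 s read after ATP addition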
CHO-K1 Ca antag: M1 antagonist counterscreen hit in parental CHO-K1 cells; inhibition, % at 3 µM; AID 602250; hit rate 0.6% among 360,000; ATP-induced calcium, Fluo-8 fluorescence;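 active means inhibition above a per-plate cutoff, the plate's mean sample inhibition plus 3 SD, cut at about 24% in these data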;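 further: 0% = DMSO plus EC80 ATP and 100% = DMSO alone without ATP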
M1 antag: human M1 muscarinic receptor antagonists, primary screen, CHO-K1 cells, Fluo-8 calcium fluorescence, 1536-well; Muscarinic acetylcholine receptor M1 (Homo sapiens), P11229; CHO-K1 hM1, ACh EC80 antagonist; inhibition, % at 3 µM; hit rate 1.3% among 360,000;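 active means percent inhibition above its own plate's cutoff, namely the mean of that plate's compound wells plus 3 SD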;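 further: peak over basal fluorescence ratio during 140 s after agonist addition; 0% = ACh EC80 plus DMSO and 100% = DMSO alone without agonist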
CHO-K1 Ca ag: counter-screen for M1 agonists: effect in parental CHO-K1 cells; Fluo-8 calcium fluorescence; scaled to maximal ATP response, vehicle zero; activation, % at 3 µM; hit rate 0.48% among 360,000; in the data active means activation above about 15%;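 further: untransfected CHO-K1 host cells lacking M1 receptor as counterscreen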
CHRM1 agonist: human M1 muscarinic receptor agonists, primary screen, Fluo-8 calcium fluorescence, CHO-K1 cells, HTS; hit rate 0.33% among 360,000; Muscarinic acetylcholine receptor M1 (Homo sapiens), P11229; activation, % at 3 µM; CHO-K1 hM1, agonist mode; 0% DMSO, 100% acetylcholine EC100;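 active means activation above the run's mean compound activation plus 3 SD, cut at about 16% in these data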;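 further: peak over basal fluorescence ratio within a 140 s kinetic read after compound addition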
* marks the source's active call; other numbers are inactive results. Compounds with a hit are over-represented: about 2.3% of the library has one in this group of screens.

SMILES	CHRM1 PAM	CHO-K1 Ca PAM	CHO-K1 Ca antag	M1 antag	CHO-K1 Ca ag	CHRM1 agonist
COc1ccc(C(=O)NCCNc2ccccc2[N+](=O)[O-])cc1	5	7	-12	-7	1	-5
Cc1ccc(S(=O)(=O)Nc2ccc(F)cc2)cc1C(=O)N1CCOCC1	-1	8	-10	0	1	1
CCOC(=O)C1CCCN(C/C(O)=C(\C#N)c2nc(-c3ccc(Cl)cc3)cs2)C1 (stereo not drawn)	-10	-6	4	8	0	25*
CCOc1ccccc1N1CCN(C(=O)c2cc(S(=O)(=O)N(C)C)ccc2N2CCCC2)CC1	-7	-13	2	12	7	-3
CC(CCc1ccccc1)NC(=O)CN1CCSc2ccccc21 (stereo not drawn)	-3	10	-11	-3	0	-9
Cc1c(NC(=O)c2ccccc2NS(=O)(=O)c2ccc(F)cc2)c(=O)n(-c2ccccc2)n1C	2	-14	21	0	0	-6
c1cnc2c(SCc3ccc(-c4nnco4)cc3)cccc2c1	15	10	2	-45	2	16*
Cc1ccccc1C1c2[nH]c3ccccc3c2CCN1CCCn1cccn1 (stereo not drawn)	-23	23	-15	91*	1	-7
COc1cccc(C(=O)C2CCCN(CC3=Cc4cc(OC)ccc4OC3)C2)c1 (stereo not drawn)	-30	5	-8	42*	1	-10
CC[C@@H](C)[C@@H]1CN([C@@H](CN2CCC[C@H]2CN2C(N)=NC[C@H]2C(C)C)C(C)C)C(=N)N1CCc1ccc(Cl)c(Cl)c1	-25	-12	10	30	0	-12
CCOC(=O)C1(CC2CC2)CCN(Cc2ccc(OC)cc2F)CC1	-25	-12	13	28*	3	-9
CS(=O)(=O)c1ccc(C(=O)Nc2ccc(N3CCCC3)cc2)c(Cl)c1	8	0	-3	0	0	-12
CN(Cc1ccccc1OCCO)CC1CCCN(CCc2ccc(Cl)cc2)C1 (stereo not drawn)	-28	-8	13	51*	1	-9
CCc1ccc2c(c1)C(c1ccc([N+](=O)[O-])cc1)=NNC(c1ccc(C)cc1)=N2	-1	16	11	3	18*	-8
CC(CN(C)C)CN1c2ccccc2CCc2ccccc21 (stereo not drawn)	-26	8	8	98*	1	-4
O=C(CSc1ccc2nnc(CCNC(=O)c3ccc(F)cc3)n2n1)NCC1CCCO1 (stereo not drawn)	5	10	-9	-6	1	-4
CCCCOc1ccccc1C(=O)NNC(=S)NC(=O)c1ccccc1[N+](=O)[O-]	-2	-3	1	-7	14	19*
N#Cc1ccccc1OCC(=O)NNC(=O)CCNC(=O)c1ccccc1	17	7	-10	-13	0	2
Cc1ccccc1S(=O)(=O)N(CC(O)CN1CCCCC1)c1ccccc1 (stereo not drawn)	-2	-6	-11	5	0	-6
COc1cc(OC)c(-c2c3cc(O)c(=O)cc-3oc3cc(O)c(O)cc23)cc1OC	-28	-16	68*	74*	258*	385*
CN1CCN(C2Cc3cc(F)ccc3Sc3ccc(Cl)cc32)CC1 (stereo not drawn)	-26	14	-17	100*	5	-1
Cc1ccc(F)c(S(=O)(=O)NC(=O)C2(C)CCN2C(=O)Cc2ccsc2)c1 (stereo not drawn)	5	3	9	-15	0	-1
Cc1ccc(S(=O)(=O)N2CCOCC2)cc1NC(=O)COc1ccc(C(=O)c2ccccc2)cc1	-20	-6	5	37*	16*	1
CCc1nc2ccc(C(=O)Nc3ccc(C(=O)N(C)C)cc3)cn2c1N(C)CCCc1ccccc1	-24	5	0	39*	1	-9
C=C(C)COc1ccc(-c2ncnc(C(F)(F)F)c2-c2ccccc2)c(O)c1	-26	14	-2	37*	4	-11
SMILES	CHRM1 PAM	CHO-K1 Ca PAM	CHO-K1 Ca antag	M1 antag	CHO-K1 Ca ag	CHRM1 agonist
CCOC(=O)c1c(C)sc2c1N(C(=O)CN(CC)CC)c1cc(Cl)ccc1S2	-14	6	-16	12	0	-5
CCCCNC(=O)CN(Cc1ccco1)S(=O)(=O)c1ccc(C(C)=O)cc1	6	10	-11	-5	2	-4
CC(C)NCc1cc(Br)ccc1OCc1ccccc1	-17	16	-8	29	3	34*
COc1ccc(CCNC(=O)Nc2cccc([N+](=O)[O-])c2)cc1OC	-1	18	-12	5	5	-2
O=C(COc1cccnc1[N+](=O)[O-])Nc1ccc2c(c1)OC(F)(F)O2	-26	22	-1	50*	4	-8
COc1ccc(N=Cc2oc3ccc4ccccc4c3c2O)cc1	-3	9	9	16	24*	11
O=C(NC1CCCCC1)C(c1ccccc1)N1CCCC1 (stereo not drawn)	-26	4	-3	80*	0	-6
O=C(COc1ccc(S(=O)(=O)NC2CCCCC2)cc1Cl)NCc1cccnc1	8	-9	28*	7	0	-1
COc1ccccc1CNC(=O)COC(=O)COc1ccccc1Cc1ccccc1	10	-7	-8	-13	0	-2
Cc1occc1C(=O)Nc1cnn(CCCC(=O)O)c1	1	8	-9	1	0	-2
Cc1cc(C)nc(N/N=C/c2cn[nH]c2-c2ccc(F)cc2)n1	10	12	2	-6	18*	9
COc1cc(C(=S)N2CCOCC2)ccc1OC(=O)c1ccc(Br)cc1	-18	7	28*	47*	12	1
CC(C)OC(=O)CSc1nnc(CNc2ccc(Cl)cc2)n1Cc1ccccc1	-12	-8	36*	20	4	1
COc1ccc(NC(=O)CN(C)C(=O)c2cc(-c3ccccc3)nc3ccccc23)cc1	-3	-9	0	15	7	-3
Cc1ccc(-c2cn(-c3ccccc3)c3[n+]2CCCS3)cc1	-22	17	-11	40	1	-4
COC(=O)c1cccc(C(=O)N2CCC(CO)(Cc3ccccc3Cl)CC2)c1	-1	10	-8	1	7	3
COc1ccc(Cl)cc1Cn1c(C)c(C(=O)NCc2cccc([N+](=O)[O-])c2)sc1=O	-32	26	-17	80*	2	-11
CC(C)Nc1nnc(SCC(=O)Nc2ccc3c(c2)C(=O)c2ccccc2C3=O)s1	-17	3	3	31*	6	-2
Nc1c(C(=O)C2CC2)sc2nc(-c3ccccc3)cc(C(F)(F)F)c12	11	-1	75*	-8	109*	3

Screening data deposited in PubChem by The Scripps Research Institute Molecular Screening Center.
